The record followed here is PubChem BioAssay (NCI).

Compounds without any hit were thinned out: in the full panel of roughly 83,000, 20% have a hit.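 Note: values are percent growth. 100 is the growth of untreated cells, values between 100 and 0 indicate rising inhibition; between -100 and 0 indicates cell death.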 A number with no mark means an inactive call. Calls of active or inactive are those of the source. Rule for the calls: active = growth percent below 10; inactive = the rest.

Test systems include T-47D breast; BT-549 breast; MDA-MB-435 melanoma; SW-620 colon; MCF7 breast; HCT-116 colon; HCC-2998 colon; KM12 colon.
Common to all, as to test: NCI-60 one-dose screen, 48 h (100 = growth as untreated, 0 = no growth, -100 = all killed)
Holding throughout (conditions): 10 µM unless noted

For the compound `O=C(NO)c1ccc(NCc2csc3ccccc23)cc1`, the growth in the experiment on T-47D breast was 41.5%; with BT-549 breast it was 77.6%; in the experiment with MDA-MB-435 melanoma it was 82.4%; in the experiment with SW-620 colon, 61.5%; in the experiment with MCF7 breast, 83%; with HCT-116 colon, 34.4%. The growth was 73.5% with HCC-2998 colon and 66.9% with KM12 colon.

In the case of `O=C(CI)NCCNc1cccc2c(S(=O)(=O)O)cccc12`, the growth in the experiment with T-47D breast is 103%; in the experiment on BT-549 breast, 96.8%; with MDA-MB-435 melanoma it was 93.2%; with SW-620 colon it was 102%; in the experiment on MCF7 breast it was 99.9%; in the experiment on HCT-116 colon it was 96%. Moreover, the growth is 112% in the experiment with HCC-2998 colon and 95.7% in the experiment on KM12 colon.

For `Cc1ccc(C2CC(c3cccs3)=NN2c2ccc(S(N)(=O)=O)cc2)s1` (stereo not drawn), the growth with T-47D breast was 71.5%; in the experiment on BT-549 breast, 102%; in the experiment on MDA-MB-435 melanoma, 80.8%; in the experiment with SW-620 colon it was 97.8%; with MCF7 breast it was 77.3%; in the experiment on HCT-116 colon it was 79.2%. Also, the growth is 103% in the experiment on HCC-2998 colon and 93.2% in the experiment on KM12 colon.

As to `O=C1/C(=C\c2cccn2Cc2ccc(Cl)cc2)c2ccccc2N1c1c(Cl)cccc1Cl`, the growth in the experiment with T-47D breast is 25.1%; with BT-549 breast, 94.5%; with MDA-MB-435 melanoma it was 106%; in the experiment on SW-620 colon it was 91.5%; in the experiment on MCF7 breast, 12.8%; in the experiment with HCT-116 colon it was 77%. Moreover, the growth was 79.8% in the experiment with HCC-2998 colon and 54.3% in the experiment with KM12 colon.

Turning to `NC(N)=N/N=C\c1ccc(OCc2ccccc2)cc1`, the growth in the experiment on T-47D breast was 35.7%; in the experiment on BT-549 breast, 89.3%; in the experiment with MDA-MB-435 melanoma it was 9.55% (active); in the experiment with SW-620 colon it was 73.9%; with MCF7 breast it was 17.3%; in the experiment with HCT-116 colon it was 61%. The growth with HCC-2998 colon was 82.3%; with KM12 colon, 58.8%.

Consider `Fc1ccc(-c2nnc(N3CCOCC3)c3ccccc23)cc1`, for which the growth in the experiment with T-47D breast was 102%; with BT-549 breast, 81.4%; with MDA-MB-435 melanoma it was 86.6%; in the experiment with SW-620 colon, 100%; in the experiment on MCF7 breast, 155%; in the experiment with HCT-116 colon, 87.9%. Further, the growth in the experiment on HCC-2998 colon is 110%; with KM12 colon it was 109%.

`CCOC(=O)C1=C(C)NC(SCc2nnc(-c3ccc(Cl)cc3)o2)=NC1c1ccc(Br)cc1` (stereo not drawn): the growth with T-47D breast was 48%; in the experiment on BT-549 breast, 79.8%; with MDA-MB-435 melanoma, 65.1%; in the experiment on SW-620 colon it was 91%; in the experiment on MCF7 breast it was 44.8%; with HCT-116 colon, 48.6%. Further, the growth is 91.2% in the experiment on HCC-2998 colon and 76% in the experiment on KM12 colon.

As to `COc1cccc(CC(C)=C(c2ccc(OCCCN(C)C)cc2)c2ccc(OCCCN(C)C)cc2)c1`, the growth in the experiment on T-47D breast was -68.2% (active); with BT-549 breast, 55.3%; with MDA-MB-435 melanoma it was -91.7% (active); in the experiment with SW-620 colon, -80.1% (active); in the experiment with MCF7 breast, -73.6% (active); in the experiment with HCT-116 colon, -75.6% (active). Besides, the growth is -71% (active) with HCC-2998 colon and -83% (active) in the experiment with KM12 colon.

`OC(c1cc2cc(Cl)ccc2c2cc(C(F)(F)F)ccc12)C1CCCCN1` (stereo not drawn): the growth with T-47D breast is -82.1% (active); with BT-549 breast it was 54.7%; with MDA-MB-435 melanoma it was -66.1% (active); with SW-620 colon, -78.3% (active); in the experiment with MCF7 breast, -86.3% (active); in the experiment on HCT-116 colon, -85.8% (active). Further, the results for the growth in the experiment on HCC-2998 colon and in the experiment on KM12 colon were -86.9% (active) and -90.9% (active), respectively.

Regarding `COc1ccc(C2=CC(c3ccc(OC)cc3Br)N3C=CSC3=N2)cc1` (stereo not drawn), the growth is 54.6% with T-47D breast; 30.7% with BT-549 breast; 4.2% (active) in the experiment with MDA-MB-435 melanoma; 27.3% in the experiment with SW-620 colon; 10.5% with MCF7 breast; -100% (active) in the experiment on HCT-116 colon. The growth with HCC-2998 colon was 59.7%; in the experiment with KM12 colon it was 24.1%.

For the compound `COc1cc2c(cc1OC)C(=O)C(Br)CC2` (stereo not drawn), the growth in the experiment with T-47D breast was 36.3%; in the experiment with BT-549 breast, 16.1%; in the experiment with MDA-MB-435 melanoma it was 20.2%; with SW-620 colon, 25.1%; in the experiment on MCF7 breast, 40.9%; in the experiment with HCT-116 colon, 7.03% (active). For the same compound, the growth in the experiment with HCC-2998 colon was 90.6%; in the experiment on KM12 colon it was 88.9%.

`CCCc1cc2c(cc1CN(Cc1cc3c(cc1CCC)OCO3)C(=N)OCC)OCO2`: the growth is 84.7% in the experiment on T-47D breast; 80.4% in the experiment on BT-549 breast; 103% in the experiment on MDA-MB-435 melanoma; 81% in the experiment with SW-620 colon; 86.5% in the experiment with MCF7 breast; 41.2% in the experiment with HCT-116 colon. The growth is 90.5% in the experiment with HCC-2998 colon and 92.8% with KM12 colon.

Take `CN(C)CCOc1nc2c3ccncc3cc(-c3cccc(Cl)c3)c2c2cnccc12`: the growth with T-47D breast is 38.7%; in the experiment with BT-549 breast it was 52.6%; with MDA-MB-435 melanoma, 30%; in the experiment on SW-620 colon it was 27.4%; in the experiment with MCF7 breast it was 12.5%; in the experiment with HCT-116 colon it was 11.4%. In addition, the growth in the experiment on HCC-2998 colon is 45%; with KM12 colon, 31.8%.

For `Oc1c(C(c2ccc(F)cc2)N2CCCCC2)ccc2cncnc12` (stereo not drawn), the growth with T-47D breast was 5.62% (active); in the experiment with BT-549 breast it was 25.8%; with MDA-MB-435 melanoma it was 14.1%; in the experiment on SW-620 colon it was 18.1%; with MCF7 breast, 6.3% (active); with HCT-116 colon, 11.1%. Besides, the figures for the growth in the experiment on HCC-2998 colon and with KM12 colon were 32.3% and 16.2%, respectively.

For `CCc1oc2ccccc2c1C(=O)c1cc(I)c(O)c(I)c1`, the growth was 98.9% in the experiment on T-47D breast; 39.3% in the experiment with BT-549 breast; -25.9% (active) with MDA-MB-435 melanoma; 19.2% with SW-620 colon; 33.8% in the experiment on MCF7 breast; 22.3% in the experiment with HCT-116 colon. Moreover, the growth in the experiment on HCC-2998 colon is 53.3%; in the experiment on KM12 colon it was 27.2%.

As to `Cc1ccc(S(=O)(=O)NC(CCC(=O)Nc2ccc(Cl)cc2)C(=O)Nc2ccc(Cl)cc2)cc1` (stereo not drawn), the growth with T-47D breast is 16.5%; with BT-549 breast, 27.3%; with MDA-MB-435 melanoma, 38.4%; with SW-620 colon, 31.1%; in the experiment on MCF7 breast, 30%; in the experiment with HCT-116 colon it was 23.8%. Moreover, the figures for the growth in the experiment on HCC-2998 colon and with KM12 colon were 23.5% and 12.8%, respectively.
